Source: PubChem BioAssay (National Center for Advancing Translational Sciences (NCATS))
Marburg entry: inhibitors of Marburg virus binding or entry into cells | Marburg virus pseudotype entry/binding inhibition, cell-based | actives 6.5% (n = 18,000) | Potency, µM (titrated, usually from 49.2 µM), for the others: at the highest dose activity change, negative = inhibition, hits mostly inhibitors
LASV entry inh: blocks Lassa virus binding or cell entry; Lassa virus pseudotyped entry inhibition, cell-based qHTS; Potency, µM (highest dose often 49.2 µM), inactives show at the top dose activity change, negative = inhibition, actives largely listed as inhibitors; actives 4.1% (n = 18,000); AID 720533
An asterisk follows results filed as active; ? = inconclusive; . = no result shown; ! = repeats disagree; [ ] = remark or other dose. This is a sample that favours compounds with a hit; in the whole collection about 8% have one here. Calls come from the whole dose curve; tested in HEK293 cells. % is set by controls: 0 for no effect and ±100 for the full control effect; potency is the fitted concentration of half-maximal effect.

SMILES	Marburg entry	LASV entry inh
O=C1[C@@H]2[C@H]3[C@H](O)[C@H](O)CC(=NOC[C@@H](O)COCc4ccco4)[C@@H]3CC[C@H]2C(=O)N1C[C@@H]1CCCO1	?	7%[8.59 µM]
CCCCCC(=O)N1C[C@@H](O)[C@H](n2cc(COC(=O)c3ccccc3)nn2)C[C@H]1c1ccc(OC)cc1	-17%	11%
CC(C)c1cc(/C=C(\C#N)C(=O)NCCCc2ccccc2)cc(C(C)C)c1O	?	25µM*
COC(=O)C1=C(C)N(Cc2ccccc2)C(=NCCc2c[nH]c3ccccc23)NC1c1ccc(Br)cc1 (stereo not given)	?	-14%[8.59 µM]
CCc1cc2c(nc1CC)CCN(CCC(C)=NOC[C@@H](C)[C@H](OCc1ccccc1)C(C)C)C2	-17%[8.59 µM]	-5%[8.59 µM]
CCc1ccc(S(=O)(=O)O)cc1	-3%	-8%
O=c1c(O)c(-c2cc(O)c(O)c(O)c2)oc2cc(O)cc(O)c12	11µM*	7%
CC(=O)OC[C@H]1O[C@@H](ON=CC[C@@H]2C=C[C@@H](OC(C)=O)[C@@H](COC(C)=O)O2)[C@@H](OC(C)=O)[C@@H](OC(C)=O)[C@@H]1OC(C)=O	-12%[8.59 µM]	-11%[8.59 µM]
C(=C\c1ccccc1)/CN1CCN(C(c2ccccc2)c2ccccc2)CC1	-11%[17.8 µM]	-25%[17.8 µM]
CCCCCCCCCCCCSCCOCCO	18%	-13%
COC(=O)/C(C)=C\CC12OC(C)(C)C3CC(C=C4C(=O)c5c(OC)c6c(c(CC=C(C)C)c5OC431)OC(C)(CCC=C(C)C)C=C6)C2=O (stereo not given)	2.8µM*	4.5µM*
Cn1c(-c2ccncc2)nc2cc(C(=O)N3CCCC3c3nccs3)cc(NC(=O)C3CCC3)c21 (stereo not given)	-22%	-13%
CCc1cccc(N(C)C(N)=Nc2cccc3ccccc23)c1	28µM*	?
COc1ccc(-c2cc3ccccc3c(=O)o2)cc1	44%	38%
CCOC(=O)C1CCCCN1C(=O)c1ccc(-n2cc(NC(=O)c3cccnc3)cn2)cc1 (stereo not given)	-14%	0%
CC1(C)O[C@@H](C(O)(c2cc(C(F)(F)F)cc(C(F)(F)F)c2)c2cc(C(F)(F)F)cc(C(F)(F)F)c2)[C@H](C(O)(c2cc(C(F)(F)F)cc(C(F)(F)F)c2)c2cc(C(F)(F)F)cc(C(F)(F)F)c2)O1	-9%[8.59 µM]	-3%[8.59 µM]
COCCN1C(=O)NC(c2ccc(Br)cc2)C(C(C)=O)=C1C (stereo not given)	63%[8.59 µM]	2%[8.59 µM]
O=C1OC2(CCCCC2)CC2=C1[C@H]1O[C@](CCCCN3C(=O)c4ccccc4C3=O)(Cc3ccccc31)O2	?	-21%[8.59 µM]
CO[C@H]1[C@H](NC(=O)c2ccsc2)c2ccccc2C12CCN(Cc1cnn(C)c1C)CC2	4%	0%
CCN1/C(=C/C=C/c2sc3ccccc3[n+]2CC)Sc2ccccc21	2.8µM*	2.5µM*
CCN1C(=NCc2ccc(OC)cc2)NC(c2cccc(C(F)(F)F)c2)C(C(=O)OC)=C1C (stereo not given)	13%[8.59 µM]	4%[8.59 µM]
C=C(CCN1C=C(C(C)=O)C(c2ccccc2)NC1=O)c1ccccc1 (stereo not given)	?	-8%[8.59 µM]
Cc1cnc(-n2ncc(C(=O)NCCCc3ccncc3)c2C)nc1-c1ccc(F)cc1	20µM*	-12%
Cc1cccc(CNc2ncnc3ccc(-c4ccccc4CN(C)C)cc23)c1	10µM*	?
COC(=O)C1(C(=O)OC)C/C=C\Cc2ccccc2[C@@H]1C[N+](=O)[O-]	-4%	0.25µM*!
SMILES	Marburg entry	LASV entry inh
C[C@@H]1N[S+](=O)([O-])c2c(F)cccc2O[C@H]1c1ccccc1	10%	2%
CC(CN1c2ccccc2Sc2ccccc21)N(C)C (stereo not given)	13µM*	32µM*!
CN(C)c1ccc(-c2nc(Nc3ccncc3)c3ccccc3n2)cc1	?	-32%
CCCCCCCc1cc2ccc(F)cc2c2c(C(=O)OC)c(C(=O)OC)c(C(=O)OC)n12	?	-5%[8.59 µM]
COCC(=O)O[C@]1(CCN(C)CCCc2nc3ccccc3[nH]2)CCc2cc(F)ccc2[C@@H]1C(C)C	8.9µM*	20µM*
O=S1(=O)CCSCCN1Cc1ccc(F)cc1F	23%	18%
N[C@H](Cc1ccc(O)cc1)C(=O)O	9%	6%
CSCC[C@H](C=O)NC(=O)[C@H](CC(C)C)NC(=O)[C@H](CC(C)C)NC(C)=O	?	18%
Clc1ccccc1-c1nccc(-n2ccnc2)n1	-7%	0%
COC(=O)C1=C(C(=O)OC)[C@@H]2N(C)c3ccccc3[C@@]23CCC(=O)N(CC(C)C)C3=N1	8%[8.59 µM]	1%[8.59 µM]
CCOC(=O)OC[C@H]1O[C@H](C#Cc2ccccc2)C=C[C@H]1OC(=O)OCC	-16%[8.59 µM]	-10%[8.59 µM]
CN1CCC(=C2c3ccccc3CCc3sccc32)CC1	11µM*	22µM*!
CC(CC(C#N)(c1ccccc1)c1ccccc1)N(C)C (stereo not given)	32µM*	?
O=C1/C(=C\c2ccccc2)C[C@@]2(O)[C@H]3Cc4ccc(O)c5c4[C@@]2(CCN3CC2CC2)[C@@H]1O5	11µM*	3.5µM*
O=C1C2=C(C(=O)c3ccccc31)[C@H]1O[C@](CCCCN3C(=O)c4ccccc4C3=O)(Cc3ccccc31)O2	41%[8.59 µM]	-6%[8.59 µM]
COc1ccc(N2C(=O)N3[C@H](c4ccccc4)[C@@H](C)C[C@H]4c5ccccc5C[C@]43C2=O)cc1	2%[8.59 µM]	4%[8.59 µM]
COc1ccccc1CNc1ncnc2ccc(-c3ccccc3CN(C)C)cc12	20µM*	-6%
CCCNC(=O)OC[C@H]1O[C@H](CCON=C2C[C@@H](O)[C@@H](O)[C@@H]3[C@H]4C(=O)N(CC)C(=O)[C@@H]4CC[C@H]23)C=C[C@H]1Oc1ccc(OC)cc1	0%[8.59 µM]	-3%[8.59 µM]
COC(=O)C1=C(C)NC(C)=C(C(=O)OCC(C)=O)C1c1ccccc1[N+](=O)[O-] (stereo not given)	13%	?
COC(=O)C1=C(C)NC(C)=C(C(=O)OCCNCc2ccccc2)C1c1cccc([N+](=O)[O-])c1 (stereo not given)	11µM*	?
COc1ccc2c(c1)[C@H](C=Cc1ccccc1)[C@@H]([C@H](O)CO)O2	17%[8.59 µM]	-6%[8.59 µM]
CC(C)(C)c1ccc(C(O)CCCN2CCC(C(O)(c3ccccc3)c3ccccc3)CC2)cc1 (stereo not given)	?	16µM*
COCc1c(C(=O)N2CC3CCC2C3)cnn1-c1nccc(-c2ccccc2OC)n1 (stereo not given)	-4%	90%
C[C@@H]1[C@H]2CC[C@@H]3[C@@H]4CC=C5C[C@@H](N(C)C)CC[C@]5(C)[C@@H]4CC[C@@]32CN1C	5.6µM*	-9%[17.8 µM]
COC(=O)CC=C[C@@H](C)[C@@H](C=NOC[C@@H](O)COCc1ccco1)OC	-14%[8.59 µM]	3%[8.59 µM]
SMILES	Marburg entry	LASV entry inh
C=CCN1C[C@H](CO)Oc2cccc(F)c2S1(=O)=O	16%	-4%
O=C(Nc1ccc(Cl)c(Cl)c1)C1CC1	6%	-9%
CCN(CC)CCNC(=O)c1ccc(NS(C)(=O)=O)cc1	1%	0%
CCN1C(=NCc2cccc(C(F)(F)F)c2)NC(c2cccc(C(F)(F)F)c2)C(C(=O)OC)=C1C (stereo not given)	-17%[8.59 µM]	-32%[8.59 µM]
CC(C)(C)c1cc(/C=C(\C#N)C(N)=S)cc(C(C)(C)C)c1O	4.5µM*	28µM*
CCCNC(=O)OC[C@H]1O[C@H](CCON=CC[C@@H]2C=C[C@H](OC(C)=O)[C@@H](COC(C)=O)O2)C=C[C@H]1Oc1ccc(OC)cc1	6%[8.59 µM]	.
Nc1ccccc1S(=O)(=O)Nc1cccc2cccnc12	7.1µM*	18µM*
CNCCC(Oc1ccccc1OC)c1ccccc1 (stereo not given)	?	0%
COc1cc([C@@H]2c3cc4c(cc3[C@@H](OC3OC5COC(C)OC5C(O)C3O)[C@H]3COC(=O)[C@H]23)OCO4)cc(OC)c1O (stereo not given in full)	?	7.9µM*
NC(Cc1ccc(O)c(O)c1)C(=O)O (stereo not given)	1.6µM*	-25%
CC1O[C@@H](O[C@@H]2C(O)C[C@H](O[C@@H]3C(O)C[C@@H](OC4CC[C@@]5(C)C6CC[C@]7(C)C(C8=CC(=O)OC8)CC[C@@]7(O)C6CC[C@@H]5C4)OC3C)OC2C)CC(O)[C@H]1O (stereo not given in full)	0.22µM*	0.28µM*
CN(C)CCOC(=O)COc1ccc(Cl)cc1	-11%	-3%
